Each structure is given as a SMILES string. The source made the active and inactive calls. Rule for the calls: active = hit-call score of the fitted dose curve at least 0.9, where 1 is the maximum; inactive = score below 0.9.

As usually defined, the AC50 is the midpoint of the concentration-response curve, whichever way the signal moves.

Read-out in this assay: Insulin-like growth factor-binding protein 1 (IGFBP1), IGFBP1 (gene 3484)
Nature of the assay: LTEA_HepaRG_IGFBP1: Life Technologies and Expression Analysis (LTEA) Assay for Insulin-like growth factor-binding protein 1 (IGFBP1) using HepaRG (AID 2283508). The note with it: mRNA level, 48 h; actives raise or lower the signal. On the procedure:
LTEA_HepaRG is a cell based, multiplexed-readout assay that uses HepaRG, a human liver cell line, with measurements taken at 48 hours after chemical dosing on a 96-well plate.LTEA_HepaRG_IGFBP1 is one of 102 assay component(s) measured in the LTEA HepaRG cell culture assay. It is a marker of Cell proliferation, survival, death.Data from the assay component LTEA_HepaRG_IGFBP1 was analyzed into 1 endpoint. This assay endpoint, LTEA_HepaRG_IGFBP1, was analyzed with bidirectional fitting relative to DMSO as the negative control and baseline of activity. Using a type of inducible reporter, measures of mRNA induction for gain or loss-of-signal activity can be used to understand regulation of transcription factor activity. To generalize the intended target to other relatable targets, this assay endpoint is annotated to the transporter intended target family, where the subfamily is hormone carrier protein.
A total of 1060 chemcials from the ToxCast library were tested in eight-point concentration-response experiments. Cell culture and cytotoxicity assays were conducted at Thermo Fisher Scientific's Custom Services facility (Madison, WI). A single lot of human HepaRG cells (Thermo Fisher Scientific, Frederick, MD) was used for the cell culture experiments. 96-well format collagen type I coated plates of human HepaRG cells were prepared using established methods. Briefly, cryopreserved HepaRG cells were thawed, plated at a density of approximately 100,000 cells/well in HepaRG Thaw, Plate, and General Purpose media (HPRG770, Thermo Fisher Scientific), and incubated for 48 hours. 0.5% DMSO was selected as vehicle control to balance the requisite need of DMSO in HepaRG cultures to maintain differentiation (for example, baseline metabolism, proportions of hepatocytes vs. cholangiocytes), while enabling further hepatic receptor pathway activation (for example, PXR and CAR) in response to chemical exposure. 48 hours after plating, the culture medium was replaced with HepaRG Serum-Free Incudtion Media. Cells were exposed to each test chemical in duplicate and maintained in CO2 incubators for another 48 hours. Chemical plates were thawed to room temperature and 200x concentrations of treatment groups were prepared. 8-point conentration-reponse curves were made with the highest exposure at 100 uM, followed by half-log dilutions, all in 0.5% DMSO. Each test plate contained variouse controls, induction positive controls (1mM phenobarbital), cytotoxicity positive controls ([…] aflatoxin B1), vehicle controls (0.5% DMSO), and total lysis controls (0.5% DMSO). Cell morphology images were taken using an Essen IncuCyte FLR automated microscope, with six 96-well plates imaged in about 24 minutes. Images were captured and exported and JPEG files. Spent culture media was transfered to black-well plates for the LDH assay, and remaining media was sorted at -80 C for later use. Cells were treated with RLT buffer and frozen until shipped for gene expression analysis. Total RNA was isolated from the cell suspension in 75 uL of Buffer RLT (Qiagen, Germantown, MD 20874) by Quintiles/Expression Analysis (Durham, NC) using a custom isolation procedure. Total RNA from each plate well was transferred to a preamplification plate. Fluidigm's 96.96 Dynamic ArrayTM (Fluidigm, Amsterdam, the Netherlands) technology was used for gene expression analyses by quantitative reverse transcription polymerase chain reaction (qRT-PCR, performed by Quintiles/Expression Analysis, Durham, NC)89. Standard TaqManTM Assays (Applied Biosystems/ThermoFisher Scientific, Foster City, CA) were used to assess the expression of 93 genes selected based on their selectivity and sensitivity to important hepatic receptors known to be modulated by environmental chemicals; importance in human hepatocyte functionality; and hepatotoxicity. […]
As for `Cc1ccc(N)cc1`, the outcome was inactive.
As for `O=C(O)C1C2CCC(O2)C1C(=O)O` (stereo not given), the AC50 was 93.3 µM (active).
On to `Nc1ccc([N+](=O)[O-])cc1`, for which the call was inactive.
Take `OCCOCCO`: the outcome was inactive.
Still for that read-out and setting: for `O=P(OCCCl)(OCCCl)OCCCl` the value was “inactive”.
For `CCCCC(CC)COC(=O)c1ccc(C(=O)OCC(CC)CCCC)c(C(=O)OCC(CC)CCCC)c1` (stereo not given), the result was inactive.
On the same count and under the same terms, then `CCCCCOC(=O)c1ccccc1C(=O)OCCCCC`, with “inactive”; and `CCCCCCCCCCCCCN1CC(C)OC(C)C1` (stereo not given), with “inactive”; and `CC(C)COC(=O)c1ccccc1C(=O)OCC(C)C`, with “inactive”.
In the case of `CCC(C)c1ccc(O)cc1` (stereo not given), the compound was classed as inactive.
On the same count and under the same terms, for `CCOc1cccc(C2(N3CCN(c4ccccc4)CC3)CCC(C)CC2)c1` (stereo not given) the value was “inactive”; for `ClC1=C(Cl)C2(Cl)C3C(Cl)C=CC3C1(Cl)C2(Cl)Cl` (stereo not given), “inactive”.
Turning to `Cc1ccc([N+](=O)[O-])cc1`, the compound was classed as inactive.
As for `Cc1cc(N=Nc2ccccc2C)ccc1N`, the AC50 is 9.92 µM (active).
As for `CC(C)(OOC(C)(C)c1ccccc1)c1ccccc1`, the call was inactive.
Same read-out and setting: then `CN(C)[C@@H]1C(=O)C(C(N)=O)=C(O)[C@@]2(O)C(=O)C3=C(O)c4c(O)cccc4[C@@](C)(O)[C@H]3C[C@@H]12`, with “inactive”.
As to `O=Cc1ccco1`, the result was inactive.
With `Cn1cc(-c2ccccc2)c(=O)c(-c2cccc(C(F)(F)F)c2)c1`, the AC50 was 50 µM (active).
Consider `CC(C)(O)c1cnn2c(-c3ccc(F)c(-c4c(F)cccc4C#N)c3)cnc2n1`, for which the compound was classed as inactive.
The same measure, in the same setting: then `[O-][Cl+]O`, with “inactive”.
For `Cc1ccc(N=C=O)cc1N=C=O`, the AC50 was 29.4 µM (active).
For `O=C(N[C@H](c1ccccc1)[C@@H]1CN2CCC1CC2)c1c(Cl)ccc(C(F)(F)F)c1Cl`, the AC50 is 34.8 µM (active).
For the compound `O=[N+]([O-])C(Br)(CO)CO`, the compound was called inactive.
Turning to `CC(O)CCO` (stereo not given), the outcome was inactive.
Take `Nc1ccc(Cl)cc1N`: the AC50 is 16.1 µM (active).
On the same count and under the same terms, then `O=[N+]([O-])c1ccc(Oc2ccc(Cl)cc2Cl)cc1`, with 50 µM (active).
Turning to `COC(=O)Nc1nc2ccccc2[nH]1`, the compound was called inactive.
For the compound `CCN(CC)N=O`, the call was inactive.
On to `c1ccc(NNc2ccccc2)cc1`, for which the call was inactive.
Same read-out and setting: for `C=CCc1ccc2c(c1)OCO2` the value was “inactive”; for `COP(=S)(OC)SCN1C(=O)c2ccccc2C1=O`, “inactive”; for `C[C@]12C=CC3=C4CCC(=O)C=C4CC[C@H]3[C@@H]1CC[C@@H]2O`, “inactive”.
The same measure, in the same setting: for `Nc1ccc(Cc2ccc(N)cc2)cc1` the value was “inactive”.
For `OCCCBr`, the call was inactive.
The same measure, in the same setting: then `c1ccc2c(c1)oc1ccccc12`, with “inactive”; and `CN(C)C(=O)Nc1ccc(Cl)cc1`, with “inactive”.
As for `CC(C)(C)C(O)(CCc1ccc(Cl)cc1)Cn1cncn1` (stereo not given), the AC50 is 50 µM (active).
For the compound `C[N+](C)(C)CC1CO1` (stereo not given), the outcome was inactive.
For `N#CC(Br)Br`, the compound was called inactive.
As for `[Cl-].[Cl-].[Hg+2]`, the result was inactive.
